PubChem BioAssay AID372 (MTDP, 2006)
Hit rate of the full screen: of about 100,000 compounds, about 770 (0.77%) were called active. Rule as the data show it: active = inhibition above about 50%; inactive = the rest. This excerpt belongs to a sample that is enriched for actives.

biological target: Gag-Pol polyprotein (Human immunodeficiency virus type 1 group M subtype B (isolate HXB2)) (UniProt P04585); test: RNase H inhibition, HIV 1 Gag Pol polyprotein, FRET biochemical assay, screening (AID 372); settings: HIV-1 RT RNase H, FRET RNA/DNA substrate fluorescence; at 10 µM; stronger effect = higher value

| SMILES | inhibition |
| --- | --- |
| C=CCN(CC=C)CC(O)CN1C(=O)NC(C)(C)C1=O (stereo not drawn) | 3% (inactive) |
| COc1ccc(Br)cc1/C=C1/SC(N2CCCCC2)=NC1=O | 14% (inactive) |
| O=C(NCc1ccccn1)C(=O)Nc1ccc(Oc2ccccc2)cc1 | 54% (active) |
| O=C(/C=C/c1cccs1)Nc1ncc(Cc2ccccc2Cl)s1 | 4% (inactive) |
| COc1ccc(-c2csc(/C(C#N)=C\Nc3cc(Cl)ccc3Cl)n2)cc1OC | 40% (inactive) |
| COc1cc(/C=C2\SC(=S)NC2=O)cc(Br)c1OC | 5% (inactive) |
| COc1ccccc1CNc1cccc(F)c1 | 0% (inactive) |
| O=C1OC(c2ccccc2)=C/C1=C/c1ccc([N+](=O)[O-])cc1 | 2% (inactive) |
| O=C(O)c1ccc(-c2cc(Cl)ccc2Cl)o1 | 0% (inactive) |
| O=c1nc(/C=C/c2ccc(-c3ccc(Cl)c([N+](=O)[O-])c3)o2)cc(C(F)(F)F)[nH]1 | 54% (active) |
| O=c1c(-c2ccccc2Cl)c(C(F)(F)F)oc2c(O)c(O)ccc12 | 41% (inactive) |
| Cc1ccc(N(Cc2ccc(C(=O)N/N=C/c3cc(Br)c(C)o3)cc2)S(C)(=O)=O)cc1C | 19% (inactive) |
| COc1ccc(CNC(=O)C(=O)NCc2ccc(Cl)cc2)cc1 | 15% (inactive) |
| O=C(/C=C/c1ccccc1)C1=C(O)C(=O)N(c2ccccc2)C1c1cccc([N+](=O)[O-])c1 (stereo not drawn) | 10% (inactive) |
| COc1cc([N+](=O)[O-])ccc1-c1ccc(/C=C2\C(=O)N(c3ccc(S(N)(=O)=O)cc3)N=C2C)o1 | 53% (active) |
| C/C(=N\Nc1cc(-c2ccccc2)nc(-c2ccccc2)n1)c1ccc([N+](=O)[O-])cc1 | 3% (inactive) |
| O=C(O)Cn1cc(/C=C2\C(=O)NC(=S)N(c3ccccc3F)C2=O)c2ccccc21 | 55% (active) |
| O=C(/C=C\c1ccc([N+](=O)[O-])cc1)Nc1ccc(N2CCOCC2)cc1 | 7% (inactive) |
| COc1cc(C(=O)Nc2ccc(Cc3ccncc3)cc2)cc(OC)c1OC | 56% (active) |
| CCOc1ccc(N2C(=O)/C(=C/c3cc(Br)c(O)c(OC)c3)C(=O)NC2=S)cc1 | 11% (inactive) |

| SMILES | inhibition |
| --- | --- |
| O=C1NC(=O)N(c2ccccc2)C(=O)/C1=C/c1cccn1-c1ccc(Br)cc1 | 29% (inactive) |
| Cc1ccc(N(CC(=O)NCc2cccnc2)S(=O)(=O)c2ccc(F)cc2)cc1 | 2% (inactive) |
| Cc1nn(C(=O)C(C)N2C(=O)c3ccccc3C2=O)c(C)c1Br (stereo not drawn) | 41% (inactive) |
| COc1ccc(C(=O)NC(=S)Nc2cccc(-c3nc4cc(Cl)ccc4o3)c2)cc1[N+](=O)[O-] | 23% (inactive) |
| Cc1cc2nn(-c3ccccc3)nc2cc1NC(=O)c1cccc([N+](=O)[O-])c1C | 16% (inactive) |
| Cc1cc(C)c(N/C=C(\C#N)c2nc(-c3ccc(Cl)cc3Cl)cs2)c(C)c1 | 27% (inactive) |
| COc1ccc(N=CC2=C(O)CC(c3ccccc3)CC2=O)cc1OC (stereo not drawn) | 0% (inactive) |
| CCc1ccccc1N1C(=O)NC(=O)/C(=C\c2ccc(N3CCCCC3)o2)C1=O | 9% (inactive) |
| O=S1(=O)CCC(NC(=S)N/N=C/c2ccc(Cl)c(Cl)c2)C1 (stereo not drawn) | 13% (inactive) |
| CCCc1cc2c(-c3ccccc3)cc(=O)oc2cc1OCC(=O)O | 9% (inactive) |
| CCc1ccc2oc(-c3ccc(NC(=S)NC(=O)c4cccc(Cl)c4)cc3)nc2c1 | 17% (inactive) |
| O=C(NNC(=O)c1cccc(C#Cc2ccccc2)c1)c1ccc(Br)cc1 | 46% (inactive) |
| Cc1c(NC(=S)NC(=O)/C=C/c2ccccc2)cccc1-c1nc2ncccc2o1 | 52% (active) |
| CCOc1ccc(C(=O)NC(=S)Nc2ccc(-c3nc4ccc(C)cc4o3)cc2)cc1Cl | 56% (active) |
| COc1ccc(C(=O)NC(=S)Nc2cc(-c3nc4ccccc4s3)ccc2C)cc1 | 1% (inactive) |
| Cc1ccc(OCCOc2cccc(/C=C3/SC(=S)NC3=O)c2)cc1 | 56% (active) |
| O=C(O)c1cccc(-c2ccc(/C=C3\SC(=S)N(c4ccc([N+](=O)[O-])cc4)C3=O)o2)c1 | 12% (inactive) |
| CC1(C)NC(=O)N(CC(O)COc2cccc(OCC(O)CN3C(=O)NC(C)(C)C3=O)c2)C1=O (stereo not drawn) | 11% (inactive) |
| COc1ccc(-c2csc(NC3OC(=O)c4c3ccc(OC)c4OC)n2)cc1 (stereo not drawn) | 20% (inactive) |
| COc1ccccc1/C=C/C(=O)c1c(-c2ccccc2)c2cc(C)ccc2[nH]c1=O | 59% (active) |

| SMILES | inhibition |
| --- | --- |
| Cc1ccc([N+](=O)[O-])cc1NC(=O)COc1ccc(Cl)cc1C | 13% (inactive) |
| Cc1ccc2oc(-c3ccc(Cl)c(NC(=S)NC(=O)c4ccc(Cl)cc4)c3)nc2c1 | 48% (inactive) |
| CC(=O)Oc1ccc(C(=O)Nc2cccc(C(=O)O)c2C)cc1 | 55% (active) |
| Oc1ccc(-c2cc(-c3ccc(O)cc3)nc(-c3ccccc3)n2)cc1 | 31% (inactive) |
| Cc1cc(C)c(N2C(=O)c3ccc(-c4nc5ccccc5c(=O)o4)cc3C2=O)c(C)c1 | 54% (active) |
| Oc1ccc(Nc2nc3ccccc3nc2Nc2ccc(O)cc2)cc1 | 12% (inactive) |
| Cc1ccc(OCC2CNC(=O)O2)cc1 (stereo not drawn) | 10% (inactive) |
| CC(C)(Cc1ccc(O)cc1)NC(=O)Cc1ccccc1 | 6% (inactive) |
| COc1ccc(Cl)cc1C(=O)Nc1cccc(-c2nc3ncccc3o2)c1C | 3% (inactive) |
| O=C(CSc1nc2ccccc2o1)c1ccc(-c2ccccc2)cc1 | 14% (inactive) |
| CC(C)Nc1nc(-c2cccnc2)nc2ccccc12 | 8% (inactive) |
| Cc1ccc([N+](=O)[O-])cc1-c1ccc(/C=C2/C(=O)NC(=O)N(C)C2=O)o1 | 27% (inactive) |
| O=C1NC(=S)NC(=O)C1=Cc1cccn1-c1ccc(Cl)cc1 | 11% (inactive) |
| COc1ccccc1CC(=O)Nc1ccc(Br)cc1 | 38% (inactive) |
| O=C1NC(=O)N(c2ccccc2)C(=O)/C1=C\c1cccc(OCc2ccc(F)cc2)c1 | 9% (inactive) |
| CCc1c(C)c2ccc(OC)c(C)c2oc1=O | 8% (inactive) |
| O=C(Nc1ccccc1)ON=C1c2ccccc2-c2ccccc21 | 42% (inactive) |
| COc1cc(/C=N/N=C2/NC(=O)C(CC(=O)Nc3cccc(Cl)c3Cl)S2)ccc1O (stereo not drawn) | 5% (inactive) |
